Laboratory results: PubChem BioAssay (Tox21)
Inconclusive results are not listed. Unmarked numbers belong to inactive results. Calls follow the shape of the dose curve; as a rule, active = well fitted cell-killing curve with a large enough effect in the repeat runs; inconclusive = weak or mixed curves; inactive = flat fitted curve, though single readings scatter.

Assay: qHTS assay to identify small molecule antagonists of the estrogen receptor beta (ER-beta) signaling pathway - cell viability counter screen (AID 1259382); also: nearly all actives have a fitted effect of over 55% in size
Details: ER-beta-UAS-bla HEK293T viability, CellTiter-Glo luminescence, 16 h; series mostly up to 92.4 µM; activity change, negative = cytotoxicity: at the top concentration
From the text: U.S. Tox21 Program National Center for Advancing Translational Sciences [NCATS] NIH Chemical Genomics Center [NCGC] U.S. Environmental Protection Agency [EPA] National Institutes of Environmental Health Sciences [NIEHS] National Toxicology Program [NTP] U.S. Food and Drug Administration [FDA] Tox21 Assay Overview: Estrogen receptor (ER), a nuclear hormone receptor, plays an important role in development, metabolic homeostasis and reproduction. Two subtypes of ER, ER-alpha and ER-beta, have similar expression patterns with some uniqueness in both types. Endocrine disrupting chemicals (EDCs) and their interactions with steroid hormone receptors like ER causes disruption of normal endocrine function. To identify the compounds that inhibit ER signaling, an ER-beta-UAS-bla GripTite cell line (Life Technologies, Madison, WI, USA) containing a beta-lactamase reporter gene under the control of an UAS response element was used to screen Tox21 10K compound library. The cytotoxicity of the Tox21 compound library against the ER-beta-bla cell line was tested in parallel by measuring the cell viability using CellTiter-Glo assay in the same wells.
Tox21 Assay Protocol Summary: ER-beta-UAS-bla HEK293T cells were dispensed at 2,000 cells/4 uL of assay medium containing 2% charcoal stripped FBS per well into black wall/clear-bottom 1536-well plates using a Multidrop Combi (ThermoFisher Scientific, Waltham, MA) dispenser. After the assay plates were incubated at a 37C and 5% CO2 for 6 hr, 23 nL of compounds dissolved in DMSO, positive controls or DMSO only was transferred to the assay plate by a Pintool station (Kalypsys, San Diego, CA), followed by addition of 1 uL (1nM as final concentration) of 17-beta-estradiol (E2) in assay medium using a Flying Reagent Dispenser (FRD, Aurora Discovery, San Diego, CA). The plates were incubated at 37C and 5% CO2 for 16 hr. Then 1 uL of LiveBLAzer B/G FRET substrate was added using a Flying Reagent Dispenser, the plates were incubated at room temperature for 2 hours, and fluorescence intensity was measured by an Envision plate reader (PerkinElmer, Shelton, CT). For cell viability readout that measures cytotoxicity, 4 uL/well of CellTiter-Glo reagent was added into the assay plates using a FRD. After 30 min incubation at room temperature, the luminescence intensity in the plates was measured using a ViewLux (PerkinElmer) plate reader.
% is scaled to controls: 0 for no effect and ±100 for the full control effect.

Compound | activity change, negative = cytotoxicity
COC(=O)/C=C\C(=O)O | 8.07%
CSc1cnccn1 | 6.48%
O=C(CN1CCNCC1)NC1CCCCC1 | 13.2% [at 42.5 µM]
O=C1OCCO1 | 0.194%
Cc1ccc(C)c([N+](=O)[O-])c1 | 1.07%
CC1CC(=O)CC(C)(C)C1 (stereo not given) | -0.182%
CC(C)OC(=O)OCOP(=O)(CO[C@H](C)Cn1cnc2c(N)ncnc21)OCOC(=O)OC(C)C | 3.29% [at 42.5 µM]
C=C(C)[C@@H]1CC=C(C)CC1 | 7.41%
CCCCOC(=O)C(C)O (stereo not given) | 0.998%
CC1=NN(c2ccc(S(=O)(=O)O)cc2)C(=O)C1 | 6.59%
CC/C=C\CCOC(=O)c1ccccc1O | 0.0461%
CCCCC1CCC(O)CC1 (stereo not given) | 5.09%
CCC[C@@H]1C[C@@H](C(=O)N[C@@H]([C@H]2O[C@H](SC)[C@H](O)[C@@H](O)[C@H]2O)[C@@H](C)O)N(C)C1 | 4.1% [at 42.5 µM]
C[C@@H](O)C(=O)O | 6.1%
CCCc1ccc(O)cc1 | -4.57%
COc1cc2c(cc1OC)C(=O)C(CC1CCN(Cc3ccccc3)CC1)C2 (stereo not given) | -8.38% [at 42.5 µM]
c1ccc2c(CC3=NCCN3)cccc2c1 | -2.16% [at 42.5 µM]
CC(=O)CC(=O)Nc1ccc(C)cc1C | 8.32%
C/C=C(\C)C(=O)OCCc1ccccc1 | 7.14%
C/C(CC(C)C)=N\O | 7.55%

Compound | activity change, negative = cytotoxicity
Cc1c(N)cccc1Cl | -4.36%
N[C@@H](CSCCCO)C(=O)O | 8.62% [at 19 µM]
CCOCCOCC | 8.12%
O=C(NCN1CCOCC1)c1cnccn1 | 0.552% [at 42.5 µM]
CC1c2ccccc2CN1NC(=O)c1ccc(Cl)c(S(N)(=O)=O)c1 (stereo not given) | -0.661% [at 42.5 µM]
CCNC(=O)NCc1cccc(Cl)c1 | 4.81% [at 42.5 µM]
C=C(C)[C@@H]1CC=C(C)C(=O)C1 | 1.06%
CC(=O)CCC1=C(C)CCCC1(C)C | -0.995%
C[C@H]1[C@@H](c2ccccc2)NC(=O)N1C | -10%
CCCC(CC)c1ccccc1 (stereo not given) | 17.5%
[O]=[Mo](=[O])=[O] | -3.58% [at 19 µM]
CC(=O)c1cc(C)oc1C | 2.09%
O=C1CCCCO1 | 4.84%
CO[Si](CCCn1c(=O)n(CCC[Si](OC)(OC)OC)c(=O)n(CCC[Si](OC)(OC)OC)c1=O)(OC)OC | -1.01% [at 42.5 µM]
COS(=O)(=O)O | -0.366%
CN(C)CCN(C)CCO | 2.67%
Cn1c(=O)c2[nH]c(Br)nc2n(C)c1=O | 7.64% [at 42.5 µM]
O=Cc1ccccc1Cl | 1.07%
O=Cc1cc2ccccc2o1 | 1.78%
CCC/C=C(\C=O)CC | 0.171%
